Source: PubChem (National Center for Advancing Translational Sciences (NCATS))
Shown are actives, neighbours in structure and some others; about 4.1% of the full set was active somewhere.
AMA1 RON2 block: inhibitors of Plasmodium falciparum AMA1-RON2 interaction | AlphaScreen AMA1-biotinylated RON2 peptide binding | AID 720542 | actives 0.2% (n = 360,000) | Potency, µM (doses to about 58.2 µM), inactives show top-dose activity change, negative = inhibition, actives largely listed as inhibitors;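 note: 0% = vehicle wells and -100% = peptide control; nearly all actives have a fitted effect of over 45% in size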
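AMA1 (3D7) with his tag at 25 nM final met compounds first, then biotinylated RON2 peptide at 25 nM; detection used donor plus acceptor beads, 10 µg/mL apiece, read by AlphaScreen after 30 min at room temperature.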
AmpC inh detg: inhibitors of E. coli AmpC beta-lactamase with detergent | AID 485294 | P00811 | actives 0.041% (n = 370,000) | AmpC hydrolysis of nitrocefin, absorbance 480 nm, 0.01% Triton | Potency, µM (doses to about 114 µM), for the others: at the top dose activity change, negative = inhibition, usual class: inhibitors;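 note: 0% = no-compound wells and -100% = no-enzyme wells; nearly all actives have a fitted effect of over 25% in size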
Target sequence (P00811 whole entry, looked up): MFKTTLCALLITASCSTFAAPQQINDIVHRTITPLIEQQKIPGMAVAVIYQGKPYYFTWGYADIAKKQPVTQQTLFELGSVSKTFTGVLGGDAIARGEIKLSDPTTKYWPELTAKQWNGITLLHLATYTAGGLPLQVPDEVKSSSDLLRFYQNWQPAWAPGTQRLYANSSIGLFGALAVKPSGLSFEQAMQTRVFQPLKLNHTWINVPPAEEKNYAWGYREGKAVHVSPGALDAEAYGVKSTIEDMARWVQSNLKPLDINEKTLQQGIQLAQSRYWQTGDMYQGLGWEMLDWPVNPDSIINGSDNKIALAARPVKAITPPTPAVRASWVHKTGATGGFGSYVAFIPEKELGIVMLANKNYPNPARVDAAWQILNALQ
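20 mM phosphate pH 7.0 + 0.01% (detergent screen) or 0.0001% Triton X-100; 5.3 nM AmpC reagent; cpd preinc 15 min RT; nitrocefin (800 uM stock) to start; A480 q20 s × 4 min; Activity was normalised to no-enzyme and no-compound control wells.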
FMDV antiviral: antivirals against foot and mouth disease virus. FMDV antiviral cell-based qHTS. Potency, µM (top dose mostly 57.9 µM), without a hit: top-dose activity change, negative = inhibition, hits mostly inhibitors. actives 1.2% (n = 410,000); calls by dose curve; tested in HEK293T cells; note: read-out not given here; nearly all actives have a fitted effect of over 45% in size
AmpC no deterg: inhibitors of E. coli AmpC beta-lactamase without detergent | P00811 | AmpC nitrocefin hydrolysis, absorbance 480 nm, 0.0001% Triton | Potency, µM (highest dose often 57.1 µM), inactives show top-dose activity change, negative = inhibition, hits mostly inhibitors | actives 0.52% (n = 330,000) | AID 485341;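 note: plate controls were no compound for no effect and no enzyme for full effect; nearly all actives have a fitted effect of over 20% in size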
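AmpC (5.3 nM in the dispensed reagent) in 20 mM phosphate pH 7.0 with 0.01% (detergent screen) or 0.0001% Triton X-100 was preincubated with compounds for 15 min at room temperature. Nitrocefin was then added from an 800 uM solution, and hydrolysis was followed at 480 nm.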
Sm TGR block: blocks Schistosoma mansoni thioredoxin glutathione reductase; purified TGR, DTNB reduction, TNB absorbance 405 nm; Potency, µM (doses to about 114 µM), for inactives: top-dose activity change, negative = inhibition, actives largely listed as inhibitors; actives 3% (n = 360,000); note: nearly all actives have a fitted effect of over 60% in size
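Kinetic colorimetric format: TGR-catalysed, NADPH-driven DTNB reduction monitored via TNB absorbance. Enzyme dispensed at 20 nM; compound exposure 15 min at room temperature before reaction start.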
The depositor's hits bear a star; [ ] = remark or other dose. Unless noted, calls come from the whole dose curve; as a rule, active = well fitted curve in the direction sought with a large enough effect; inconclusive = small, poorly fitted or top-dose-only effect, or another doubt; inactive = no such curve, though single readings can be large; an effect the other way counts as inactive or inconclusive. Unless noted, % is set by controls: 0 for no effect and ±100 for the full control effect; potency is the fitted concentration of half-maximal effect.

Cc1ccccc1C1=CCN(c2ncc(NC(=O)c3ccc(Cl)cc3)cc2C(=O)O)CC1 was read as AmpC inh detg 2%, FMDV antiviral -10% and Sm TGR block 40µM*.
For CC(=O)N(Cc1c(C#N)c2ccccc2n1C)c1ccccc1 the results were AMA1 RON2 block 3%, AmpC inh detg -7%, FMDV antiviral -25%, AmpC no deterg 33% and Sm TGR block 2%.
O=C(Nc1ccc2nc(-c3ccco3)c(-c3ccco3)nc2c1)N1CCCCCC1 was read as AMA1 RON2 block 12µM*, AmpC inh detg 3%, FMDV antiviral -12%, AmpC no deterg -36% and Sm TGR block 0.71µM*.
CCC1c2ccc(C)n2CCN1C(=O)Nc1ccccc1OC (stereo not drawn) was read as AMA1 RON2 block 10%, AmpC inh detg -5%, FMDV antiviral 34%, AmpC no deterg 19% and Sm TGR block 25µM*.
CCn1c(C)cc(/C=C2\NC(=O)N(CC(=O)Nc3cccc(C)c3)C2=O)c1C was read as AMA1 RON2 block -3%, AmpC inh detg 3%, FMDV antiviral 22%, AmpC no deterg -4% and Sm TGR block -33%.
`Cn1c(N)c(C(=O)COC(=O)c2cc(C(F)(F)F)nc3ccccc23)c(=O)n(Cc2ccccc2)c1=O` gave AMA1 RON2 block 10%, AmpC inh detg -9%, FMDV antiviral -29%, AmpC no deterg -35% and Sm TGR block 36%.
For Oc1ccccc1N=Cc1c(O)ccc2ccccc12 the results were AMA1 RON2 block -7%, AmpC inh detg -8%, FMDV antiviral -1%, AmpC no deterg -46% and Sm TGR block 28µM*.
O=C(C#Cc1ccccc1)c1ccccc1 was read as AMA1 RON2 block 21% and FMDV antiviral inconclusive.
`COc1ccccc1-c1cc(C(F)(F)F)nc(S(=O)(=O)CCCC(=O)Nc2ccc(F)c(Cl)c2)n1` gave AmpC inh detg 9%, FMDV antiviral 0% and Sm TGR block -12%.
O=C(CC1C(=O)NCCN1Cc1cccc(Oc2ccccc2)c1)NCC1CCOCC1 (stereo not drawn) was read as AMA1 RON2 block 12%, AmpC inh detg -12%, FMDV antiviral 5% and AmpC no deterg 141%.
Screening COCCCN(C(=O)c1cc(Cl)nc2ccccc12)c1c(N)n(Cc2ccccc2)c(=O)[nH]c1=O returned AMA1 RON2 block -7%, AmpC inh detg 0%, FMDV antiviral 0%, AmpC no deterg 3% and Sm TGR block 0%.
CCOc1ccc(C(=O)Nc2ccc(-c3nc4ccccc4s3)c(C)c2)cc1OCC was read as AmpC inh detg 9%, FMDV antiviral 67% and Sm TGR block 6%.
Screening COc1cc(/C=N/NC(=S)Nc2cccc(C(=O)O)c2)cc(OC)c1OC returned AMA1 RON2 block 80%, AmpC inh detg 3%, FMDV antiviral -12%, AmpC no deterg -14% and Sm TGR block -2%.
For Cc1cc(C(=O)CSc2nnc3ccccn23)c(C)n1-c1ccccc1 the results were AMA1 RON2 block -21%, AmpC inh detg inconclusive, FMDV antiviral 3.2µM*, AmpC no deterg -18% and Sm TGR block -6%.
COc1cc(=O)n2c(c1C(=O)N(C)Cc1ccsc1)CCN(Cc1cnn(C)c1C)CC2 was read as FMDV antiviral 7%.
`Cc1nc2cc(Cl)c(Cl)cc2n1CCCO` gave AMA1 RON2 block 3%, AmpC inh detg -2%, FMDV antiviral -15%, AmpC no deterg -1% and Sm TGR block -8%.
O=C(/C=C/c1ccco1)NCCc1ccccc1 was read as AMA1 RON2 block -2%, AmpC inh detg 6%, FMDV antiviral 33%, AmpC no deterg -19% and Sm TGR block 7.9µM*.
For COc1ccc(NC(=O)/C=C/c2ccc(Br)o2)cn1 the results were AMA1 RON2 block 0%, AmpC inh detg -7%, FMDV antiviral -2%, AmpC no deterg -29% and Sm TGR block 11µM*.
Screening Cc1cc(SCC(=O)OC/C(O)=C(\C#N)c2nc3ccccc3[nH]2)c(C)cc1Br returned AMA1 RON2 block 86%, AmpC inh detg -6%, FMDV antiviral inconclusive, AmpC no deterg 10µM* and Sm TGR block -20%.
For CC(=O)Nc1cccc2ccc(O)cc12 the results were AMA1 RON2 block 0% and FMDV antiviral -7%.
Fc1ccccc1-c1cc2ncccc2cn1 was read as AMA1 RON2 block -11%, AmpC inh detg 2%, FMDV antiviral 81%, AmpC no deterg -8% and Sm TGR block 32µM*.
For CCOC(=O)C1CCN(C(=O)Nc2ccc3nc(-c4ccco4)c(-c4ccco4)nc3c2)CC1 the results were AMA1 RON2 block inconclusive, AmpC inh detg -4%, FMDV antiviral inconclusive, AmpC no deterg inconclusive and Sm TGR block 0.71µM*.
Screening Nc1nc(-c2ccc(Cl)cc2)c(N=Nc2ccc(S(=O)(=O)N3CCOCC3)cc2)s1 returned AMA1 RON2 block -8%, AmpC inh detg -11%, FMDV antiviral inconclusive, AmpC no deterg -28% and Sm TGR block -15%.
Screening N#Cc1ccc(NC(=O)Nc2ccc(Cl)cc2)cc1 returned AMA1 RON2 block 7%, AmpC inh detg -2%, FMDV antiviral inconclusive, AmpC no deterg inconclusive and Sm TGR block 6%.
Screening CCS(=O)(=O)c1ncc(Cl)c(C(=O)Nc2ccc(S(=O)(=O)N3CCCC(C)C3)cc2)n1 (stereo not drawn) returned AMA1 RON2 block 4%, AmpC inh detg inconclusive, FMDV antiviral 10µM*, AmpC no deterg 31% and Sm TGR block 0.35µM*.
`O=C1CC(c2ccco2)CC2=C1C1c3ccccc3C(=O)N1c1ccccc1N2` (stereo not drawn) gave AMA1 RON2 block -8%, AmpC inh detg 3%, FMDV antiviral 20%, AmpC no deterg -44% and Sm TGR block 35µM*.
Screening O=C(NCc1cccnc1)c1cccc(C(F)(F)F)c1 returned AMA1 RON2 block 3%, AmpC inh detg -1%, FMDV antiviral -14%, AmpC no deterg 0.32µM* and Sm TGR block 1%.
`CCc1cccc(NC(=O)CN2C(=O)COc3ccc(S(=O)(=O)N4CCC(C)CC4)cc32)c1` gave AmpC inh detg 4%, FMDV antiviral -16% and Sm TGR block 13%.
`COc1ccc(NCc2cc3cc4c(cc3n(CC(=O)Nc3cc(C)ccc3C)c2=O)OCCO4)cc1` gave AmpC inh detg 16%, FMDV antiviral -21% and Sm TGR block 5%.
Screening COc1ccccc1C(=O)N[C@@H]1c2ccccc2C2(CCN(Cc3ccc(C)o3)CC2)[C@H]1O returned FMDV antiviral -4%.
`OCCCNCc1cc2cc3c(cc2nc1N1CCN(c2cccc(Cl)c2)CC1)OCO3` gave FMDV antiviral 1%.
